Screening results (PubChem BioAssay)
Giardia FBPA inh: qHTS Assay for Inhibitors of Fructose-1,6-bisphosphate Aldolase from Giardia Lamblia; A8B2U2; purified Giardia FBPA; Potency, µM (series often up to 59.6 µM), usual class: inhibitors; hit rate 0.71% among 290,000; also: nearly all actives have a fitted effect of over 55% in size
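40 nM FBPA preincubated 10 min at RT with compound (up to 57.5 uM final), then substrate plus GAPDH/TPI/NAD/arsenate coupling and diaphorase/resazurin added. Fluorescence read after 20 min at RT, 525/598 nm.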
RE007 growth inh: qHTS Assay for Inhibitors of the HIV-1 protein Vpr. S. pombe RE007 Vpr strain, BacTiter-Glo ATP luminescence, 24 h. Potency, µM (series often up to 92.2 µM), usual class: inhibitors. hit rate 0.21% among 360,000; active = well fitted falling curve with a large enough effect; inconclusive = small, poorly fitted or top-dose-only effect; inactive = no such curve, though single readings can be large or run the other way; also: nearly all actives have a fitted effect of over 50% in size
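Fission yeast RE007 carrying one integrated HIV-1 vpr copy, seeded at OD 0.01 in PMG+AL medium with 23 nL pinned compound. Grown 24 h at 30 degrees; viability read by BacTiter-Glo luminescence after 5 min.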
Tb PYK inh: qHTS of Trypanosoma Brucei Inhibitors | Potency, µM (titrated, usually from 76.8 µM), hits mostly inhibitors | pyruvate kinase (Trypanosoma brucei), Q57TT1 | TbPYK enzyme, Kinase-Glo Plus ATP luminescence, 45 min | hit rate 0.12% among 410,000; also: nearly all actives have a fitted effect of over 50% in size
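Screened from lowest to highest concentration, compounds were pinned into TbPYK/substrate mixtures, and ADP (130 uM final) was added. Plates sat at room temperature for 45 min prior to Kinase-Glo Plus detection by luminescence.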
LmPK inhibitor: qHTS Assay for Inhibitors of Leishmania Mexicana Pyruvate Kinase (LmPK); Q27686; Potency, µM (series often up to 57.5 µM), usual class: inhibitors; hit rate 0.37% among 290,000; purified LmPK, Kinase-Glo ATP luminescence, 1 h
Target sequence (Q27686 whole entry, looked up): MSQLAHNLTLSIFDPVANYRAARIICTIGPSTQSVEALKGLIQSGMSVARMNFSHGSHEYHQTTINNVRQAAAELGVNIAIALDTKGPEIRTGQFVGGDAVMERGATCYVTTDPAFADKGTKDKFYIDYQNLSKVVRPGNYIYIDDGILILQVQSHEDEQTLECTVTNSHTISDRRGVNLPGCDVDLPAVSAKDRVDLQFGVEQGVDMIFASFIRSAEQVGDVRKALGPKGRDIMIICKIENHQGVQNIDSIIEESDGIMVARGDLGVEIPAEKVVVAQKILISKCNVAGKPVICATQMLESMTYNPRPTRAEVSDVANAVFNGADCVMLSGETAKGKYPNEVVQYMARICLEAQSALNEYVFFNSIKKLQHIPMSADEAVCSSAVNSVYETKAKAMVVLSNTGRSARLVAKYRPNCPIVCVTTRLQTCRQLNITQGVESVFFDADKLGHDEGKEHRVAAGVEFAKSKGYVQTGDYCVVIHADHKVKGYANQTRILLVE
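Screened at intermediate enzyme activity to detect both inhibitors and activators: LmPK at 0.1 nM, with a 0.5 nM enzyme column as activation reference. PEP 0.5 mM, ADP 0.1 mM; ATP detected by luminescence after 1 h.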
Cycloheximide cs: Cycloheximide Counterscreen for Small Molecule Inhibitors of Shiga Toxin; cell reporter, cycloheximide protein synthesis inhibition counterscreen; max response, %; hit rate 12% among 300,000; in the data active = max response mostly above about 13%, no sharp cut-off; inactive = mostly below about 14%; also: read at 38.3 µM for the half of the compounds with a filed dose
Shiga toxin inh: A qHTS for Small Molecule Inhibitors of Shiga Toxin; Vero cells, Shiga toxin protein synthesis inhibition reporter; inhibition, % at 38.7 µM; hit rate 9.2% among 290,000; in the data active = inhibition mostly above about 28%, no sharp cut-off; inactive = mostly below about 43%
Numbers stand for hits; – = inactive; ? = inconclusive; · = no result shown; [ ] = another dose, or the depositor's remark. This excerpt belongs to a sample that is enriched for hits. Unless noted, calls follow the shape of the dose curve; as a rule, active = well fitted curve in the direction sought with a large enough effect; inconclusive = small, poorly fitted or top-dose-only effect, or another doubt; inactive = no such curve, though single readings can be large; an effect the other way counts as inactive or inconclusive.

SMILES | Giardia FBPA inh | RE007 growth inh | Tb PYK inh | LmPK inhibitor | Cycloheximide cs | Shiga toxin inh
Cc1cc(C(=O)CN2C(=O)NC3(CCCCC3)C2=O)c(C)n1Cc1ccc2c(c1)OCO2 | – | – | – | – | 27 | 96
Cc1ccnc(NC(=O)c2ccc(Br)s2)c1 | – | ? | – | ? | 70 | 90
O=C(O)c1ccc2oc(SCC(=O)N3CCCCC3)nc2c1 | – | – | – | – | 22.9 | 58.0
COc1ccc(-c2ccc(SCC(=O)Nc3cccc(C(C)=O)c3)nn2)cc1OC | – | – | – | –[11.5 µM] | 40 | 97
COc1cc(/C=C(\CC(=O)O)c2nc3ccccc3s2)cc(OC)c1O | – | – | ? | – | – | –
CCn1nc2cc(C(=O)NCCc3cccs3)ccc2c1OC | – | – | – | – | 40 | 75
Nc1nc(-c2ccc3c(c2)OCCO3)cs1 | – | – | – | – | 50 | 79
CCCCOC(=O)c1ccc(NC(=O)COC(=O)CSc2nc(C)cc(C)n2)cc1 | – | – | – | – | 21 | 58
COc1ccc(S(=O)(=O)N2Cc3ccccc3CC2C(=O)Nc2ccc3c(c2)OCO3)cc1 (configuration not stated) | – | – | – | – | 47 | –
O=C(Nc1nncs1)C1COc2ccccc2O1 (configuration not stated) | – | – | – | – | 14 | 50
O=C(OCc1nnc(-c2ccc(Cl)cc2)o1)c1ccc(O)cc1 | – | – | – | – | 19.0 | 28.3
COc1cc2[nH]c(-c3cccc(F)c3)cc(=O)c2cc1OC | – | – | – | – | – | –
COc1cc2nc(NC(=O)c3ccc(S(=O)(=O)N4CCOCC4)cc3)sc2cc1OC | · | · | – | · | · | ·
COc1cc(N)c2ncccc2c1Br | · | – | – | · | · | ·
Oc1ccc(/C=N/Nc2ncnc3c2ncn3Cc2ccccc2)cc1O | ? | – | – | – | – | –
Cc1ccc(Nc2nc3ccccc3c(=O)[nH]2)cc1C | – | – | – | – | 37.5 | 36.4
CCOc1ccc(S(=O)(=O)N(CC(=O)N2CCc3ccccc32)Cc2ccco2)cc1 | – | – | – | – | 30.8 | 83.3
Cc1ccc(S(=O)(=O)N2CCCC2CNC(=O)C(=O)NC2CC2)cc1 (configuration not stated) | · | – | – | · | · | ·
Cc1cc(/C=C2/SC(=O)N(CC(=O)N3CCOCC3)C2=O)c(C)n1-c1ccccc1F | – | – | – | – | 22 | 47
O=C(Nc1ccc(OC(F)(F)F)cc1)C1CCN(S(=O)(=O)c2ccc3[nH]c(=O)ccc3c2)CC1 | · | · | – | · | · | ·
CC1(C)Oc2ccc(C(=O)NC3CCCCC3)cc2N(CC#N)C1=O | – | – | – | – | – | –
COc1cccc(NC(=O)c2ccc3c(c2)N(C)CCS3)c1 | ? | – | – | ? | 33 | 29
CCN1CCN(C(=O)c2cc3cc(Cl)ccc3[nH]2)CC1 | – | – | – | – | – | –
Cc1nnc(SCC(N)=O)n1CCc1ccccc1 | – | – | – | – | – | –
CCn1cc(CNC(=S)Nc2cccc3ccccc23)cn1 | – | – | – | – | – | –
SMILES | Giardia FBPA inh | RE007 growth inh | Tb PYK inh | LmPK inhibitor | Cycloheximide cs | Shiga toxin inh
CCOc1ccc2nc(SCCNS(=O)(=O)c3ccccc3)sc2c1 | – | – | – | – | – | –
NC(=O)c1ccccc1N/C=C/C(=O)c1ccc(Cl)cc1 | – | – | – | ? | 52 | 49
CC(C)COc1ccc(C(=O)OCCN2CCOCC2)cc1 | – | ? | – | – | 25.0 | 36.3
CCCCc1nn2c(=O)cc(COC(=O)c3cccs3)nc2s1 | · | · | – | · | · | ·
CCOC(=O)CNc1nc(Cl)nc(N2CCCCC2)n1 | – | – | – | – | 12 | –
CN(C)S(=O)(=O)c1cccc(C(=O)NC2CCSc3ccccc32)c1 (configuration not stated) | · | – | – | – | – | –
COC(=O)c1ccc(C(=O)N2CCCC(CNC(=O)c3ccccc3Cl)C2)cc1 (configuration not stated) | – | – | – | – | 13.3 | –
NC(C(=O)O)C(O)c1ccc(O)c(O)c1 (configuration not stated) | · | · | – | · | · | ·
CSc1ncc(Cl)c(C(=O)Nc2ccc(S(=O)(=O)Nc3nccc(C)n3)cc2)n1 | · | – | – | – | 31 | 70
CCC(O)c1nc2ccccc2n1Cc1cc(C)ccc1C (configuration not stated) | · | · | – | · | · | ·
CC(C)(C)NS(=O)(=O)c1ccc(C(=O)Nc2ccc3c(c2)OCO3)cc1 | – | – | – | – | 20.7 | 76.6
Cc1nc(NC(=O)C23CC4CC(CC(C4)C2)C3)sc1Cc1ccc2c(c1)OCO2 | – | – | – | – | 25 | 67
COc1cc(/C=N/Nc2ncc(C(F)(F)F)cc2Cl)cc(OC)c1OC | – | – | – | – | – | –
CCCCSC1(SCCCC)N=C(N)C2(C#N)C(c3ccccc3)NC(C)=C(C)C12C#N (configuration not stated) | – | – | – | – | – | –
Cc1ccc(N2CCN(C(=O)c3nn(C)c4c3CSc3ccccc3-4)CC2C)cc1 (configuration not stated) | · | · | – | · | · | ·
CSc1ccc(/C=N/Nc2ccc(Cl)c(C(=O)O)c2)cc1 | – | – | – | – | 52.1 | 188.7
COC(=O)c1ccc(NC(=O)CSc2ncc3c(n2)-c2cc(Cl)ccc2N(Cc2ccccc2)S3(=O)=O)cc1 | · | · | – | · | · | ·
O=C(/C=C/c1ccccc1O)c1ccco1 | – | ? | – | – | 30 | 61
Cc1nn(-c2ccccc2)c(Cl)c1/C=N/NC(=O)c1ccnn1C | · | – | – | – | 34.2 | 106.6
Cc1cc(CNC(=O)c2ccc3nc(Cc4ccccc4F)oc3c2)nn1C | · | – | – | – | 42 | 94
O=C(NCCN1CCOCC1)C1(C(F)(F)F)C/C(=C\CCO)CCCO1 (configuration not stated) | – | · | · | · | – | –
COc1cccc(-c2nnc(SCC(=O)N(C)C3CCCCC3)o2)c1 | · | · | – | · | · | ·
Cc1ccc(CSc2ncc(Cl)c(C(=O)Nc3nnc(C)s3)n2)cc1 | · | · | – | · | · | ·
Cc1ccc(Nc2nc(N)nc(CSC(=S)N3CCOCC3)n2)c(C)c1 | – | – | – | – | 33.5 | 71.7
O=C(c1cc2cc(Br)ccc2o1)N1CCCCC1 | – | – | – | – | 38.5 | 92.1
SMILES | Giardia FBPA inh | RE007 growth inh | Tb PYK inh | LmPK inhibitor | Cycloheximide cs | Shiga toxin inh
CN1N=C(c2ccc(F)c(F)c2)CSC1=NCc1ccccc1 | – | – | – | – | – | –
CC(C)Oc1ccc(C(=O)NC(=S)N2CCOCC2)cc1 | ? | – | – | – | 32 | 45
O=C(CSc1nc2ccccc2s1)Nc1ccc2c(c1)oc1ccccc12 | – | · | – | – | – | –
Cc1cccc(NC(=S)NC(=O)/C=C/c2ccco2)c1 | – | – | – | – | – | –
COC(=O)c1ccccc1NC(=O)C1=CC(c2ccc(C)cc2)=NS(=O)(=O)N1C | · | · | – | · | · | ·
Cc1ccc(SC[C@H](C)CN2CC[C@H](C(C)(C)C)CCC2=O)cc1 | – | – | – | – | – | –
CC(=O)Nc1ccc(NC(=O)C(C)OC(=O)c2cccc(S(=O)(=O)N3CCCC3)c2)cc1 (configuration not stated) | · | – | – | · | · | ·
Nc1nc(Nc2ccccc2F)nc(N2CCCC2)c1[N+](=O)[O-] | – | – | – | – | 50.9 | 106.8
